Test results published in PubChem BioAssay (NCI).
This is part of a sample that, as a whole, favours compounds with a hit. Of some 79,000 tested, about 15% had one in any assay. No stated cut-off is given here; in the data, active means growth inhibition above about 70%; inactive means the rest. Where a SMILES comes first, the peptide text is derived from it.

Legend:
[1] = NCI Yeast Anticancer Drug Screen. Data for the rad50 strain (AID 155);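 further: 0% = growth of vehicle-only cultures of the same strain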; conditions: S. cerevisiae rad50 strain growth inhibition; at 50.0 µM; active compounds read high
Procedure, shortened: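 Compounds were tested on a yeast strain with an engineered DNA damage repair alteration; the reported value is growth inhibition normalised to vehicle treatment.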

[2] = NCI Yeast Anticancer Drug Screen. Data for the mec2-1 strain (AID 157); conditions: S. cerevisiae mec2-1 strain, at 50.0 µM, active compounds read high
Procedure, shortened: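 Cells of the genetically defined mec2-1 yeast strain are incubated with test compound. Inhibition of growth is calculated against vehicle-treated controls.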

[3] = NCI Yeast Anticancer Drug Screen. Data for the sgs1 mgt1 strain (AID 161);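 further: 0% = growth of cultures given vehicle only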; conditions: S. cerevisiae sgs1 mgt1 strain, at 50.0 µM, active compounds read high
Procedure, shortened: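 Genetically altered yeast, compound exposure, growth inhibition relative to vehicle.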

[4] = NCI Yeast Anticancer Drug Screen. Data for the cln2 rad14 strain (AID 165);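 further: 0% = growth equal to vehicle treated cultures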; conditions: S. cerevisiae cln2 rad14 strain, at 50.0 µM, active compounds read high
Procedure, shortened: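 The screen exposed genetically defined yeast (cln2 rad14) to test compounds and scored growth inhibition relative to vehicle-treated controls.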

[5] = NCI Yeast Anticancer Drug Screen. Data for the bub3 strain (AID 167); conditions: S. cerevisiae bub3 mutant strain, at 50.0 µM, active compounds read high
Procedure, shortened: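 Growth of a checkpoint-deficient yeast mutant is measured after compound exposure. Values represent inhibition relative to vehicle.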

[6] = NCI Yeast Anticancer Drug Screen. Data for the mlh1 rad18 strain (AID 175); conditions: S. cerevisiae mlh1 rad18 strain growth inhibition; at 50.0 µM; active compounds read high
Procedure, shortened: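 Compound-treated yeast growth, normalised to vehicle controls. Strain bears defined DNA repair mutations.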

Measured: growth inhibition

C[N+]1(C(CO)Cc2c[nH]c3ccccc23)Cc2ccccc2C1 (stereo unspecified)
inactive: [1] 10.6% | [2] 14.6% | [3] -19.1% | [4] -8.35% | [5] -65.5% | [6] -5.7%

Nc1ccc2c(c1)C(=O)N(OS(=O)(=O)c1ccccc1)C2=O
inactive: [1] 55% | [2] 39% | [3] 41.2% | [4] 41% | [5] 35% | [6] 47.2%

Cc1ccc(C(N)=O)cc1
inactive: [1] 20% | [2] -8.65% | [3] -1.55% | [4] -31.1% | [5] 17.9% | [6] 42.1%

Cc1cc(N/N=C/c2ccc(Cl)cc2)c2cc3c(cc2n1)OCO3
inactive: [1] 24.2% | [2] -4.5% | [3] -7% | [4] 1.6% | [5] 27.5% | [6] 14.7%

CN(C)C(=S)Oc1ccc([N+](=O)[O-])cc1Cl
inactive: [1] 17.9% | [2] 6.95% | [3] 4.95% | [4] 19.4% | [5] -3.3% | [6] 29.3%

CC1(C)C(N)C(C)(C)C1N (stereo unspecified)
inactive: [1] -0.05% | [2] -14.5% | [3] -0.3% | [4] 11.8% | [5] 17.1% | [6] 2.3%

COC1CCCCC(=NNC(N)=O)CCCC1 (stereo unspecified)
inactive: [1] -0.2% | [2] -2.65% | [3] -13.2% | [4] -44.6% | [5] -7.15% | [6] -1.15%

COC(=O)C(NC(=O)C(NC(=O)C(N)C(C)C)C(C)C)C(C)C (stereo not drawn) (H-Val-Val-Val-OMe; configuration not given here)
inactive: [1] 5.3% | [2] 20.6% | [3] 5.4% | [4] -11.7% | [5] -3.4% | [6] -9.5%

CC(=N/Nc1ccc([N+](=O)[O-])cc1[N+](=O)[O-])/C(C)=C/C1C=CCCC1(C)C (stereo unspecified)
inactive: [1] 21.2% | [2] -2.75% | [3] 8.5% | [4] 3% | [5] 16.1% | [6] 6.65%

CCCNS(=O)(=O)c1ccccc1C(=O)NC1CCCCC1
inactive: [1] 3.25% | [2] -9.9% | [3] 4.05% | [4] 10.8% | [5] -19.7% | [6] 22.2%

Cc1ccc(N=NC(C2=NC(=O)CS2)c2nc3ccccc3[nH]2)cc1 (stereo unspecified)
inactive: [1] -55% | [2] -31% | [3] -52.8% | [4] -44.8% | [5] -56% | [6] -73.8%

O=C1OC(CC(=O)c2ccc(Cl)c(Cl)c2)C(Cl)=C1Cl (stereo unspecified)
inactive: [1] 43.1% | [2] 12.3% | [3] 33.1% | [4] 29.9% | [5] 30% | [6] 52.7%

Cc1cc(N(CCC#N)CCC#N)ccc1/C=C/C(=O)Nc1cccc(Cl)c1
inactive: [1] 8.95% | [2] 4.6% | [3] 3.55% | [4] 13.2% | [5] 27.4% | [6] 7.65%

Cn1nc(-c2ccccc2)c(C(=O)/C=C/c2ccccc2)c(N2CCCC2)c1=O
inactive: [1] -22.1% | [2] -11.2% | [3] 3.2% | [4] -4.15% | [5] -21.1% | [6] -19.2%

Cc1nnnn1[C@H]1C(C#N)CC2[C@@H]3CCC4=Cc5nnnn5CC[C@]4(C)C3CC[C@@]21C (stereo partly specified)
inactive: [1] 23.3% | [2] 27.4% | [3] 23% | [4] 16.6% | [5] 13.2% | [6] 25.2%

CCCCCCCCCCCCCCCc1cc(=O)n(-c2ccc(NC(C)=O)cc2)n1C
inactive: [1] -2% | [2] -23.8% | [3] -12.6% | [4] 3.1% | [5] -1% | [6] -9.7%

C/C(=C/c1c(C)[nH]c(=O)[nH]c1=O)C(=O)O
inactive: [1] 10.9% | [2] 13.6% | [3] -3.75% | [4] -29.8% | [5] 8.75% | [6] -3.75%

Cc1cccc2c(SCCCCCCSc3c4ccccc4nc4c(C)cccc34)c3ccccc3nc12
inactive: [1] -2.25% | [2] -8.1% | [3] -26.7% | [4] -21.5% | [5] -2.7% | [6] 7.05%

Cc1ccc2ncccc2c1
inactive: [1] -2.75% | [2] -18.1% | [3] 1.8% | [4] -12.4% | [5] 3.9% | [6] -6.45%

CCCCCCCC/C=C/CCCCCCCCCCCC(=O)O
inactive: [1] -7.6% | [2] -39.2% | [3] -1.45% | [4] -46.5% | [5] -8.9% | [6] 2.35%

Cc1cc2c(=O)cc(-c3ccc(Cl)cc3Cl)oc2c(C(=O)O)c1C
inactive: [1] -19.6% | [2] 10.9% | [3] 9% | [4] 23.6% | [5] 11.6% | [6] 29.5%

CCOC(=O)c1c(N)n(-c2ccccc2)c(=O)n(-c2ccccc2)c1=O
inactive: [1] -8.85% | [2] -5.3% | [3] -30.9% | [4] 19.4% | [5] -31.8% | [6] -34%

C(=N/OC(c1ccccc1)(c1ccccc1)c1ccccc1)/c1ccccc1
inactive: [1] 13.7% | [2] 24.2% | [3] 6.2% | [4] 7.8% | [5] 15.8% | [6] 6.45%

CCCCC(CC)COCCC(=O)O (stereo unspecified)
inactive: [1] -9.55% | [2] -8.55% | [3] -4.25% | [4] -55.9% | [5] -19.8% | [6] -18.8%

CCN(Cc1ccccc1)c1ccccc1C
inactive: [1] 12% | [2] -6.85% | [3] 10.8% | [4] 0% | [5] 7.65% | [6] 1.45%

O=C(O)CCC(C(=O)O)N1C(=O)C2C3CCC(C3)C2C1=O (stereo unspecified)
inactive: [1] -26% | [2] -33.9% | [3] -36.2% | [4] -16% | [5] -24.9% | [6] -5.45%

c1ccc2c(c1)C1OC2c2ccccc21
inactive: [1] -30.2% | [2] -20.3% | [3] -26.4% | [4] -26.3% | [5] -0.4% | [6] -1.25%

COCCCNC1=C(C#N)C(=O)NC2(CCCC2)S1
inactive: [1] -35.6% | [2] -35.5% | [3] -18.5% | [4] -2.65% | [5] -30.8% | [6] -17.2%

CC(=O)Nc1c(C)cccc1F
inactive: [1] 2.35% | [2] 6.45% | [3] -3.95% | [4] 12.1% | [5] 3.3% | [6] -12.4%

NC(CCCCC1CCCCC1)C(=O)O (stereo unspecified)
inactive: [1] -5.75% | [2] -29.4% | [3] -18.1% | [4] -37.4% | [5] -28.4% | [6] -2.95%

CCC(c1ccc(OC)cc1)c1cc2c(cc1OCC(=O)O)OCO2 (stereo unspecified)
inactive: [1] 36.6% | [2] 55.2% | [3] 57.1% | [4] 53.9% | [5] 44.5% | [6] 65.5%

Cc1cc(C(N)=O)no1
inactive: [1] 1.5% | [2] -2.55% | [3] -5.7% | [4] -10% | [5] 3.9% | [6] -1.05%

CCOC(=O)/C(C#N)=C/N=c1ccccn1C
inactive: [1] 5.1% | [2] -7.95% | [3] -1.3% | [4] -25.1% | [5] -6.6% | [6] -4.5%

ClCc1ccc(-c2ccccc2)cc1
inactive: [1] 48.8% | [2] 16.4% | [3] 19.7% | [4] 26.7% | [5] 8.7% | [6] 47%

S=c1[nH]c(=S)c2[nH]cnc2[nH]1
inactive: [1] -7.4% | [2] -5.45% | [3] -7.1% | [4] -7.35% | [5] -4.95% | [6] -0.3%

COC(=O)CC(=O)C=P(c1ccccc1)(c1ccccc1)c1ccccc1
inactive: [1] -3.2% | [2] -4.15% | [3] -3.15% | [4] 6.3% | [5] -17.5% | [6] -2.15%

CNc1ncnc2n[nH]nc12
inactive: [1] -10.7% | [2] -0.35% | [3] -12.1% | [4] -23% | [5] -11.6% | [6] 3.45%

COC(=O)c1ncn(Cc2ccccc2)c1O (tested in a mixture with another compound)
inactive: [1] 8.7% | [2] -2.2% | [3] 8.55% | [4] 16.3% | [5] 8.15% | [6] 36%

CCOC(=O)C1CCN(S(=O)(=O)c2ccccc2)CC1
inactive: [1] 3.4% | [2] -7.3% | [3] 11.8% | [4] -38.1% | [5] 18.6% | [6] -6.15%

CC(C)(C)c1cc(Nc2c([N+](=O)[O-])cc([N+](=O)[O-])cc2[N+](=O)[O-])cc(C(C)(C)C)c1O
inactive: [1] -17.7% | [2] 10.4% | [3] 2.65% | [4] 20.4% | [5] -5.4% | [6] 0.45%

OC12CC/C(=N/OCc3ccccc3)CC1c1ccccc12 (stereo unspecified)
inactive: [1] 11.2% | [2] -22.9% | [3] -29.8% | [4] -16% | [5] -36.1% | [6] 0.45%
